Screening results as filed in PubChem BioAssay.
Most compounds without a hit are left out; they make up all but 3.5% or so of the library.
BoNT-F LC inh – BoNT F light chain protease inhibition; Multiplex microsphere protease cleavage assay, flow cytometry; inhibition, % at 10 µM; 360,000 compounds, 0.22% hits; AID 588497; in the data active = inhibition above about 35%, passing the limit was not always enough; inconclusive = no clear call, values can overlap the other calls
Anthrax LF inh2 – anthrax lethal factor protease inhibition; P15917; multiplex microsphere protease cleavage assay, LF; inhibition, % at 10 µM; 360,000 compounds, 0.12% hits; AID 588501
Target sequence (P15917 whole entry, looked up): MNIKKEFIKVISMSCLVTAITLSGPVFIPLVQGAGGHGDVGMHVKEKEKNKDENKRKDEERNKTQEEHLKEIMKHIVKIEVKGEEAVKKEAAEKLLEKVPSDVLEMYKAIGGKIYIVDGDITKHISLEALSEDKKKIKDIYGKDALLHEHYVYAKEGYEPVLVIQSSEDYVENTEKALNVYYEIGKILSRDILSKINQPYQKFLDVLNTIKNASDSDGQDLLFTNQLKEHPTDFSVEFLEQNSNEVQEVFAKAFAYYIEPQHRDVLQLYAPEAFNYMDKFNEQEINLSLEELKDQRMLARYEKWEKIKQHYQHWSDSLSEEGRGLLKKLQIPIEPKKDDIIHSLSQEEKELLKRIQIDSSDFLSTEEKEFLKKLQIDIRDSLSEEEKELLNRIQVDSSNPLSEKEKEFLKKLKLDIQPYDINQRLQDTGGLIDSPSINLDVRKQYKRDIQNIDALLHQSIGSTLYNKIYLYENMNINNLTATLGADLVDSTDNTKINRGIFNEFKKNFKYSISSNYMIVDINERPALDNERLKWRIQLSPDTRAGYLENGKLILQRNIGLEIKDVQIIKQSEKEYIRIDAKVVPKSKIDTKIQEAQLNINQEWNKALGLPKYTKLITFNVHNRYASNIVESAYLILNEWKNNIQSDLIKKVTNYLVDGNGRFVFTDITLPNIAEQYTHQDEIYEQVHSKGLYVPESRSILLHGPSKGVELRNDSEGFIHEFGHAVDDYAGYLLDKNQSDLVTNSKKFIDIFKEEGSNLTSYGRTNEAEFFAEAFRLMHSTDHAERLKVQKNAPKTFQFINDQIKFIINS
Bead autofluor – flagged as autofluorescent in microsphere protease counterscreen; compound autofluorescence counterscreen, microsphere flow cytometry; stronger effect = higher value; fluorescence intensity (no concentration beside the values); 360,000 compounds, 3.1% hits; AID 624483; in the data active = fluorescence intensity above about 16000; inconclusive = no clear call, values can overlap the other calls
BoNT-A LC inh2 – BoNT A light chain protease inhibition; multiplex microsphere protease substrate cleavage, flow cytometry; inhibition, % at 10 µM; 360,000 compounds, 0.17% hits
BoNTA LC inh 1 – blocks botulinum neurotoxin A light chain protease | shares compounds with BoNT-F LC inh | multiplex microsphere protease assay, flow cytometry | inhibition, % at 10 µM | 720 compounds, 3% hits; in the data active = inhibition above about 32%
BoNT-F LC CP1 – BoNT/F light chain protease inhibition; shares compounds with BoNT-F LC inh; multiplex microsphere protease cleavage assay, flow cytometry; inhibition, % at 10 µM; 720 tested, under 10 active; AID 602140; call rule not given here
Anthrax LF CP1 – Bacillus anthracis lethal factor protease inhibition; shares compounds with BoNT-F LC inh; multiplex microsphere protease cleavage assay, LF; inhibition, % at 10 µM; 720 tested, under 10 active; AID 602142; call rule not given here
Large screens that a line does not name were inactive (follow-up assays come after a bar, where shown). Cut-off read from the data, not from the text of the source, unless noted: active = inhibition above about 30%; inconclusive = no clear call, values can overlap the other calls; inactive = below that.

CCn1c(-c2cc3c(C(F)(F)F)nn(C)c3s2)n[nH]c1=S	Bead autofluor 16651
C=CCN1C(=O)/C(=C/c2ccsc2)SC1=S	none
Cc1sc(-c2ccccn2)nc1OC(=O)c1ccc(Cl)c(Cl)c1	Bead autofluor 23143
CC1(C(=O)NS(=O)(=O)C2CC2)CCCN(C(=O)COCc2ccccc2)C1 (stereo not drawn)	none
CC1=CC(=C2C(=O)NC(=O)NC2=O)C=C(C(F)(F)F)N1Cc1ccccc1	none
O=c1oc2c(O)cccc2cc1-c1nc2ccccc2[nH]1	BoNT-F LC inh inconclusive
O=C(CN1CCN(C(=O)C2CCN(C(=O)/C=C/c3ccccc3)CC2)CC1)Nc1ccc(F)cc1	none
S=C1SCCCN1Cc1ccc(Cl)cc1	none
COc1ccc(C(=O)N2CCCc3ccccc32)cc1OC	none
CC(=O)c1ccc(NC(=O)CN2C(=O)/C(=C/C=C/c3ccccc3)SC2=S)cc1	BoNT-A LC inh2 47
Cc1nc(-c2ccccc2)cc(N2CCCC2)n1	Bead autofluor 23051, BoNT-A LC inh2 inconclusive
Cc1ccc(-c2noc(CSc3nnnn3C3CCCCC3)n2)cc1	none
O=C(O)C(c1ccccc1)N1C(=O)/C(=C\c2ccc(-c3ccccc3Cl)o2)SC1=S (stereo not drawn)	BoNT-A LC inh2 41
CS(=O)(=O)N(CC(=O)N1CCOCC1)c1ccccc1	BoNT-F LC inh inconclusive, Anthrax LF inh2 44.7 | BoNTA LC inh 1 inactive | BoNT-F LC CP1 inactive | Anthrax LF CP1 inactive
COc1cccc(CSc2nc3sc(C)c(C)c3c(=O)n2Cc2ccco2)c1	Bead autofluor 19855
Cc1csc(NC(=O)c2nc(-c3ccccc3)n(-c3ccccc3)n2)n1	Bead autofluor 22922
CCC1Oc2ccc(C)cc2N(CC(=O)NCc2cc(OC)ccc2OC)C1=O (stereo not drawn)	none
COc1ccc(N2CCN(C(=O)C3CCC(Cn4c(=S)[nH]c5ccccc5c4=O)CC3)CC2)cc1 (stereo not drawn)	Bead autofluor 17035
CCCNC(=O)CCC(=O)Nc1ncc(-c2ccc(C)cc2)n1C	Bead autofluor 22139, BoNT-A LC inh2 inconclusive
CC(C)(C)c1nc(NCCN2CCOCC2)c2nnn(Cc3ccccc3Cl)c2n1	Bead autofluor 23490
Cc1cc(NC(=O)CSc2nc3ccccc3n2CC(=O)N2CC(C)CC(C)C2)no1 (stereo not drawn)	Bead autofluor 23778, BoNT-A LC inh2 inconclusive
Cc1ccccc1NC(=O)c1ocnc1C	none
CC(C)(C)OC(=O)NCCc1nnc(SCC(=O)Nc2cccc(Cl)c2)o1	Bead autofluor 22287
COc1ccccc1-c1c(C)oc2c(CN3CCCCC3C)c(O)ccc2c1=O (stereo not drawn)	none
CC1=C(C#N)C(NC(=O)C(C)(C)C)(C(F)(F)F)C(=O)N1 (stereo not drawn)	Bead autofluor 21687
O=C(N/N=C/c1ccc(O)cc1O)c1ccc(NC(=O)C2CCCCC2)cc1	Anthrax LF inh2 36
Cc1c(Br)cc(-c2nnco2)cc1Br	Bead autofluor 23447
O=C(CCNS(=O)(=O)c1ccc(Br)s1)NC1CCCC1	Bead autofluor 24053
O=C(Nc1ccc(S(=O)(=O)NCC2CCCO2)cc1)c1ccccc1 (stereo not drawn)	none
Cc1cc(NC(=O)CSc2nc3ccsc3c(=O)n2CCCCC(=O)O)no1	Bead autofluor 16845
Cc1ccc(C(C(=O)NC2CCCC2)N2CCCCC2)cc1 (stereo not drawn)	none
Cc1ccc2cc(NC(=O)C3(C)CCN3C(C)C)ccc2n1 (stereo not drawn)	none
O=C(C1CC(c2ccccc2O)=NO1)N1CCCC1 (stereo not drawn)	none
CC(C(=O)NCCCN1CCOCC1)n1cccc1C(=O)c1ccccc1 (stereo not drawn)	none
O=C(c1ccccc1C(F)(F)F)N1CCN(S(=O)(=O)c2ccccc2)CC1	Bead autofluor 19835
C/C(=N\Nc1cc(Cl)nc(C)n1)c1ccc(C)cc1	Bead autofluor 22065
CCCCCn1c(=O)c(C(=O)c2ccccc2)nc2ccccc21	Bead autofluor 18403, BoNT-A LC inh2 inconclusive
CC1CCN(S(=O)(=O)c2cccc(C(=O)NCc3ccco3)c2)CC1	Bead autofluor 23763
CC(C)(C)OC(=O)NCCCCCNC(=O)c1[nH]cnc1C(=O)NC1CCN(C(=O)OC(C)(C)C)CC1	none
CC(C)Cc1nc2oc3c(N4CCN(CCO)CC4)ncnc3c2c2c1CCCC2	none
c1ccc2c(c1)[nH]c1c(N3CCOCC3)ncnc12	none
CCC(=O)Nc1nnc(SCC(=O)Nc2ccc3c(c2)OCCO3)s1	none
CCn1ccnc1CN1CCC(n2nccc2NC(=O)c2ccccc2OC)CC1	none
O=C(Cc1cccs1)N1CCC(c2nc3c(nnn3Cc3ccccc3)c(=O)[nH]2)CC1	Bead autofluor 20008
O=C(C1CC2C=CC1C2)N1CCN(c2ccccc2)CC1 (stereo not drawn)	none
O=C(O)CCc1ccc(S(=O)(=O)NCCc2ccccc2)cc1	Bead autofluor 20869
CC(C)C(=O)Nc1ccc(NC(=S)NC(=O)c2ccc([N+](=O)[O-])cc2)cc1	Bead autofluor 23025
CC1C(=O)N2CCCc3cc(S(=O)(=O)N(C)CCC#N)cc1c32 (stereo not drawn)	none
Cc1ccccc1NC(=S)N(C)C1(c2ccccc2Cl)CCCCC1=O (stereo not drawn)	Bead autofluor 23061
CNc1c(NS(=O)(=O)c2cc(OC)ccc2OC)c(=O)oc2ccccc12	none
Cc1ccc(-n2nnnc2SCC(=O)NCCC2=CCCCC2)c(C)c1	Bead autofluor 20542
O=C(Nc1ccccc1C(=O)N1CCOCC1)c1noc2c1CCCC2	none
Cc1noc(C)c1NC(=O)Nc1ccc2c(c1)C(=O)N([C@H](C)CO)C[C@H](C)[C@@H](CN(C)C(=O)Nc1ccc3c(c1)OCO3)O2	none
CC1CCC(NC(=O)C2c3ccccc3C(=O)N2CCCN2CCOCC2)CC1 (stereo not drawn)	Bead autofluor 24072, BoNT-A LC inh2 inconclusive
O=C(NCc1ccncc1)c1ccc(Br)cc1	Bead autofluor 22240
O=c1c(CN2CCN(Cc3ccccc3)CC2)coc2ccc(Cl)cc12	Bead autofluor 19830
CN1C[C@H]2CON(C)[C@H]2C[C@H]1c1cccc(N2CCOCC2)c1	none
COc1ccc(C(C(=O)NC2CCCC2)N(C(=O)c2snc(-c3ccc(F)cc3)c2N)c2cccc(F)c2)cc1 (stereo not drawn)	Bead autofluor 23994
CC(=O)Nc1cccc(-c2ccnc3c2CC(C(=O)NCc2cccc(Cl)c2)O3)c1 (stereo not drawn)	none
COc1cc(/C=C2\SC(=S)N(C(C(=O)O)c3ccccc3)C2=O)cc(OC)c1OC (stereo not drawn)	none
Cc1c(Cl)cccc1N1C(=O)c2ccccc2C1=O	Bead autofluor 25160, BoNT-A LC inh2 inconclusive
